In PubChem BioAssay:
“And” between values parts separate entries of the source, which are not always exact repeats. Identical values can stand only once. The source made the active and inactive calls.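 How the source made its calls, unless noted: active means normalized viability below 100% at a tested concentration; inactive means the rest.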

Tests used:
[1] = molecular target: 6-phosphogluconate dehydrogenase, decarboxylating (Homo sapiens) (UniProt P52209); assay: inhibition of human phosphogluconate dehydrogenase – biochemical, recombinant enzyme, NADPH absorbance, primary screen (AID 1159550;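 active means at least 20% inhibition of 6-phosphogluconate dehydrogenase activity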); conditions: recombinant 6PGD, NADPH absorbance 341 nm; at 10 µM; stronger effect = higher value
[2] = compounds altering viability of human ES cells (AID 493140; call rule not given here;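 further: cells exposed to compounds for four days before counting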); conditions: human embryonic stem cell survival screen; stronger effect = higher value
[3] = stimulators of insulin release from INS-1E, primary screen, cell-based, 5 mM glucose, NPC library (AID 1117329;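 active means compound raises insulin release from rat beta cells at 5 mM glucose, no numeric limit stated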); conditions: rat INS-1E insulin secretion, at 10 µM, stronger effect = higher value
[4] = growth inhibition of GSK3B-pretreated HCT116 cells – cell-based, CellTiter-Glo, 0.2 to 20 µM (AID 1117336;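 active means compounds lowering colon cancer cell viability after pretreatment blocking the GSK3B kinase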); conditions: HCT116 viability after GSK3B inhibitor, at 20 µM, stronger effect = higher value
[5] = inhibition of endothelial tube formation, primary screen, imaging, VEGF stimulated, CD31 staining, tube area, NPC library (AID 1117340;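 active means compound that reduces growth-factor-driven endothelial tube area in a mixed cell culture, no cutoff stated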); conditions: VEGF-stimulated ADSC/ECFC co-culture, at 10 µM, stronger effect = higher value
[6] = GLP1 release stimulators, primary, NCI-H716, NPC library (AID 1117341;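 active means compound raises GLP1 secretion from the human gut endocrine cells, with no numeric limit stated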); conditions: NCI-H716 cells, at 10 µM, stronger effect = higher value
[7] = HCT116 colon cancer cell growth inhibition, primary screen, CellTiter-Glo luminescence, NPC library (AID 1117342;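 active means compounds that lower survival of HCT116 colon cancer cells in the luminescence readout, no numeric limit stated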); conditions: at 20 µM (top of the series)
[8] = reduced SW480 viability measured with CellTiter-Glo, NPC library, primary (AID 1117343;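 active means compounds that lower viability of the colon cancer cells in the luminescence readout, with no numeric limit stated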); conditions: CellTiter-Glo luminescence; at 20 µM (top of the series) unless noted
[9] = NPC library primary testing for decreased DLD-1 cell viability via CellTiter-Glo (AID 1117346;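 active means compounds that lower survival of DLD-1 colon cancer cells in the luminescence readout, no cutoff given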); conditions: DLD-1 viability, CellTiter-Glo luminescence; at 20 µM (top of the series)
[10] = EMT-state selective cytotoxicity in co-culture – imaging, PC-3E GFP, TEM4-18 mCherry, primary screen (AID 1345086;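 active means compounds killing one labelled cell type while sparing the other, by normalised counts and ratio limits, not self-fluorescent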;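 on all read-outs here: cells exposed to compound for 72 h before imaging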;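 on red/green cell ratio (normalised): normalised mesenchymal count divided by normalised epithelial count so high means epithelial killing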); conditions: PC-3E GFP / TEM4-18 mCherry co-culture, imaging cell counts, at 1 µM; for red/green cell ratio (normalised): actives lie on both sides, counts scaled to control wells, 1 = unselective
[11] = blockers of cellular phospholipid synthesis – cell-based, LOPAC library, screen 4, primary screen (AID 1347384; call rule not given here); conditions: animal cells, phospholipid biosynthesis inhibition screen; at 10 µM
[12] = MELAS cybrid and Rieske KO viability enhancers – cell-based, MELAS cybrids, Rieske KO mouse fibroblasts, CellTiter-Glo, primary screen (AID 1508586;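 active means mean z-score across replicates of 1.96 or higher in either the MELAS or the Rieske mutant cell line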;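 further: z relative to plate mean and SD of compound and empty wells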); conditions: low glucose
[13] = molecular target: NAD(+) hydrolase SARM1 (Homo sapiens) (UniProt Q6SZW1); assay: blocking NAD cleavage by SARM1 SAM-TIR – cell lysate, NAD-Glo luminescence (AID 1508614;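 active means compound whose remaining NAD level is above about 45 nM, limit read from the data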); conditions: SAM-TIR HEK293T lysate NADase, at 1 µM, stronger effect = higher value
[14] = molecular target: Mitogen-activated protein kinase 7 (Homo sapiens) (UniProt Q13164); assay: Gal4-ERK5 driven luciferase induction – cell-based, HTS, primary screen (AID 1508626;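 active means luciferase signal above three times the same-plate solvent-only control wells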;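 further: luciferase driven by Gal4-ERK5 fusion binding five Gal4 sites before minimal TATA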); conditions: HeLa Gal4-ERK5 transactivation, 18 h, at 5 µM, stronger effect = higher value
[15] = galactose survival enhancers in mitochondrial complex I cybrids – cell-based, galactose medium, ATP luminescence, primary screen (AID 1645843;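 active means z-score of at least 1.8 in each of two replicates, scored against plate mean and spread of sample wells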;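 further: positive z means more ATP and so rescue of galactose-driven cybrid death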); conditions: complex I mutant cybrid cells, 72 h, stronger effect = higher value
[16] = viability loss with induced miR-34 in A549 – imaging, A549 dox-inducible miR-34, nuclei and caspase counts, primary screen (AID 1347080;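 active means compounds whose cell count with miR-34 switched on is under 0.7 times the count with it off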); conditions: A549 miR-34 inducible, Hoechst nuclei count, 48 h
[17] = P. berghei load reduction in hepatocytes – cell-based, HepG2, luciferase luminescence, HepG2 viability, primary screen (AID 624349; in the data active means parasite load remaining mostly below about 12%, no sharp cut-off; inactive means mostly above about 10%;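 further: 100% = mean of DMSO negative control wells on the same plate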); conditions: P. berghei liver stage in HepG2, luciferase luminescence, concentration not given here; parasite load remaining: stronger effect = lower value; viability: measured here: HepG2 viability without parasites
[18] = modulation of C. elegans fzo-1 (AID 1259413; call rule not given here;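 further: fzo-1 mutant C. elegans worms in liquid wells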); conditions: C. elegans fzo-1 modulator screen, mean read-out; stronger effect = higher value
[19] = drug combination growth inhibition, ovarian cancer – cell-based, oncology-focused library, rucaparib conditional, profiling panel (AID 1508598); conditions: patient-derived ovarian cancer cells, CellTiter-Glo viability, 144 h, stronger effect = lower value
[20] = measured here: epithelial PC-3E GFP cell survival
[21] = measured here: mesenchymal TEM4-18 mCherry cell survival
[22] = MELAS cybrid survival, CellTiter-Glo 48 h, stronger effect = higher value
[23] = Rieske KO mouse fibroblast survival, CellTiter-Glo 72 h
[24] = stronger effect = lower value, cell number ratio, induced over uninduced
[25] = measured here: relative caspase fold change +Dox/-Dox
[26] = measured here: total cells with miR-34 induction, stronger effect = lower value
[27] = measured here: total cells without miR-34 induction

Chain of 6-phosphogluconate dehydrogenase, decarboxylating (Homo sapiens) (P52209 whole entry, looked up): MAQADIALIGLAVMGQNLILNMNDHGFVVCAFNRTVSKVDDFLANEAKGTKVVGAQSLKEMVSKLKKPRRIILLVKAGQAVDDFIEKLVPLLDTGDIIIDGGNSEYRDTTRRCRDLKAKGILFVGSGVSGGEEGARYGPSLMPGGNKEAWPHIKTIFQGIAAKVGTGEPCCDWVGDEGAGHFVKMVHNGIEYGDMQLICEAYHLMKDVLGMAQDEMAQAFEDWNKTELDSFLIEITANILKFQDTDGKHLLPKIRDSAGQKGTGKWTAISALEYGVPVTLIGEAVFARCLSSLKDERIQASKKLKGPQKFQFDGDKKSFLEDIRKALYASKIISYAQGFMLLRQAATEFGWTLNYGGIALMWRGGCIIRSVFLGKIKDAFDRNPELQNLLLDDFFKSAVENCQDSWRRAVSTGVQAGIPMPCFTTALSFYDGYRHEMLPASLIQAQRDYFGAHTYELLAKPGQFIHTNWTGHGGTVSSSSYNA
Chain of NAD(+) hydrolase SARM1 (Homo sapiens) (Q6SZW1 whole entry, looked up, the tested form may be a part): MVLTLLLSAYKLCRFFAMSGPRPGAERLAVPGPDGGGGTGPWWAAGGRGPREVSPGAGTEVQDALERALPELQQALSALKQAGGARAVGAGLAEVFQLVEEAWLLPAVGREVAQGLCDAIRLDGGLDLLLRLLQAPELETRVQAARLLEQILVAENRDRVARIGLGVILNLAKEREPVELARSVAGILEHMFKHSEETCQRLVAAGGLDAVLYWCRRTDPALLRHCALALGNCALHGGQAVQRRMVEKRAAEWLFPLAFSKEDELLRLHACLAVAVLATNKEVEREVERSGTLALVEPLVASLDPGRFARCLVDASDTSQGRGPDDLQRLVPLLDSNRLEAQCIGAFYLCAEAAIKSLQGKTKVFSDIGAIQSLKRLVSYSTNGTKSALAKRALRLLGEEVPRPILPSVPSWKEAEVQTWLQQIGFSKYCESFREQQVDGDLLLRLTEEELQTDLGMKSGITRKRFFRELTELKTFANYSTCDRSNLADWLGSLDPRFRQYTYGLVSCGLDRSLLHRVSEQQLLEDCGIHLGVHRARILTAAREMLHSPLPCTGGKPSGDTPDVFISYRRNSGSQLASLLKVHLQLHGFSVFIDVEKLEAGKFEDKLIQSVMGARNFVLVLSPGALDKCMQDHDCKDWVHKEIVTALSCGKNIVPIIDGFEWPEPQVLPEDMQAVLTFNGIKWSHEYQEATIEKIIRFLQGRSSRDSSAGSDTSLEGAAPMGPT
Chain of Mitogen-activated protein kinase 7 (Homo sapiens) (Q13164 whole entry, looked up, the tested form may be a part): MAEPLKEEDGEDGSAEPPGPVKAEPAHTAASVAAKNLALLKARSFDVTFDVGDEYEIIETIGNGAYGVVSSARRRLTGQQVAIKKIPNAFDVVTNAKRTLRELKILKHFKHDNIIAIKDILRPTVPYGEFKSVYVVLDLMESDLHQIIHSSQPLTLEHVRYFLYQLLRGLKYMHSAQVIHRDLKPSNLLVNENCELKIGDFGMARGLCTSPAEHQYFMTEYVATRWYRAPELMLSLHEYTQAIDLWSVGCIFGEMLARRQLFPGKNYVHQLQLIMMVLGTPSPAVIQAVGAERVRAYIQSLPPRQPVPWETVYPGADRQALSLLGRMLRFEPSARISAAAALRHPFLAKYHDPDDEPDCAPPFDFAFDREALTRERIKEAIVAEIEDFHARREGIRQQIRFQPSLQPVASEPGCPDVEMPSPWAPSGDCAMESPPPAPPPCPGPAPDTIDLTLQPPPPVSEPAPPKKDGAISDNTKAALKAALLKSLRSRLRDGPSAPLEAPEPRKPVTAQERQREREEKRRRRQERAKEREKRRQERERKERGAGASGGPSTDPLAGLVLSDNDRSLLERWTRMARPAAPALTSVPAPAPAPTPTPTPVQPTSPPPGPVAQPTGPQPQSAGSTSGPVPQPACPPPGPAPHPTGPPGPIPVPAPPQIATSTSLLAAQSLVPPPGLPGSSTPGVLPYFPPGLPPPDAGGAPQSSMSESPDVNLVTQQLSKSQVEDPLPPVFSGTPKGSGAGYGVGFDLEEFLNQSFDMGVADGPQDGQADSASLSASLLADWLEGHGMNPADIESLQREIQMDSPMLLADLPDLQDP

CC12CCC3c4ccc(OC(=O)c5ccccc5)cc4CCC3C1CCC2=O (configuration not stated)
inactive: inhibition [1] -9.5%

C[C@H](CCC(=O)O)[C@H]1CC[C@H]2[C@@H]3C[C@H](O)[C@@H]4C[C@H](O)CC[C@]4(C)[C@H]3CC[C@]12C
inactive: inhibition [1] 2.54%

CC(C)(C)c1ccc(C(O)CCCN2CCC(C(O)(c3ccccc3)c3ccccc3)CC2)cc1 (configuration not stated)
1.02 and 1.14: z-score [12, 23]
inactive: survival [2] 3.75 | insulin secretion stimulation [3] 5.9% | red/green cell ratio (normalised) [10] 0.94 | outcome [11] | z-score [12, 22] -0.29 and -0.00284 | remaining NAD [13] 10 nM | luciferase signal [14] 108 AU | z-score [15] -1.31 and 0.135
active: viability decrease [4] 101% | tube area decrease [5] 98.4% | GLP1 secretion stimulation [6] 70% | inhibition of viability [7] 102% | viability decrease (inhibition) [8] 142% | viability decrease (inhibition) [9] 103%
1.18: normalised cell number [10, 21]
1.26: normalised cell number [10, 20]

COc1ccc2c(c1)O[C@@H]1c3ccc(OC)cc3OC[C@H]21
inactive: inhibition [1] 0.294%

CC(C)c1c(C(=O)Nc2ccccc2)c(-c2ccccc2)c(-c2ccc(F)cc2)n1CC[C@@H](O)C[C@@H](O)CC(=O)O
active: viability decrease [4] 95.5% | tube area decrease [5] 67.8% | inhibition of viability [7] 81.6% | viability decrease (inhibition) [8] 96.3% | viability decrease (inhibition) [9] 68.1%
inactive: insulin secretion stimulation [3] 3.7% | GLP1 secretion stimulation [6] 5.8% | inhibition [1] 17.2% | fold change [16, 24] 1.27 | outcome [11] | z-score [12, 22] -2.11 | remaining NAD [13] 10 nM | luciferase signal [14] 28 AU | z-score [15] -0.8
4270: cell count [16, 27]
5410: cell count [16, 26]
1.55: fold change [16, 25]
-0.779: z-score [12, 23]

CN1[C@@H]2CC(OC(=O)[C@H](CO)c3ccccc3)C[C@H]1[C@@H]1O[C@@H]12 (some centres not stated)
102% and 73.5% and 68.5%: viability [17]
10000 and 9330 and 11300: cell count [16, 27]
8470 and 8340 and 9610: cell count [16, 26]
-0.839 and -0.133: z-score [12, 23]
inactive: parasite load remaining [17] 98.9% and 107% and 26.7% | insulin secretion stimulation [3] 0.9% | viability decrease [4] 1% | tube area decrease [5] -4.7% | GLP1 secretion stimulation [6] 2.4% | inhibition of viability [7] -0.5% | viability decrease (inhibition) [8] -5.7% | viability decrease (inhibition) [9] -0.6% | inhibition [1] 6.42% | mean signal [18] 252 | fold change [16, 24] 0.844 and 0.894 and 0.852 | z-score [12, 22] -0.375 and 0.309 | remaining NAD [13] 10 nM | luciferase signal [14] 88 AU | z-score [15] -0.01 and 0.315
1.08 and 0.602 and 0.997: fold change [16, 25]

CC(C)n1c(/C=C/[C@@H](O)C[C@@H](O)CC(=O)O)c(-c2ccc(F)cc2)c2ccccc21
inactive: survival [2] 2.5 | parasite load remaining [17] 164% and 130% | insulin secretion stimulation [3] 3.6% | GLP1 secretion stimulation [6] 1.4% | mean signal [18] 243 | red/green cell ratio (normalised) [10] 0.7 | fold change [16, 24] 1.1 and 1.08 | z-score [12, 22] -1.26 | viability ([19]; at 0.000305 µM, OCI-C5x cells, with rucaparib 10 µM, 100% = cells with rucaparib alone) 102% | viability ([19]; at 0.000305 µM, OCI-C5x cells, without rucaparib) 102% | viability ([19]; at 0.00122 µM, OCI-C5x cells, with rucaparib 10 µM, 100% = cells with rucaparib alone) 102% | viability ([19]; at 0.00122 µM, OCI-C5x cells, without rucaparib) 109% | remaining NAD [13] 10 nM | z-score [15] -0.215 and -1.78
82.3% and 114%: viability [17]
0.844 and 2.14: fold change [16, 25]
1760 and 2100: cell count [16, 26]
1610 and 1940: cell count [16, 27]
active: viability decrease [4] 97.8% | tube area decrease [5] 100% | inhibition of viability [7] 88.8% | viability decrease (inhibition) [8] 111% | viability decrease (inhibition) [9] 50.2% | viability ([19]; at 0.000305 µM, OCI-P5x cells, with rucaparib 20 µM, 100% = cells with rucaparib alone) 86.5% | viability ([19]; at 0.000305 µM, OCI-P5x cells, without rucaparib) 89.2% | viability ([19]; at 0.00122 µM, OCI-P5x cells, with rucaparib 20 µM, 100% = cells with rucaparib alone) 89.7% | viability ([19]; at 0.00122 µM, OCI-P5x cells, without rucaparib) 88.8% | viability ([19]; at 0.00488 µM, OCI-C5x cells, with rucaparib 10 µM, 100% = cells with rucaparib alone) 92% | viability ([19]; at 0.00488 µM, OCI-C5x cells, without rucaparib) 96.6% | viability ([19]; at 0.00488 µM, OCI-P5x cells, with rucaparib 20 µM, 100% = cells with rucaparib alone) 82.4% | viability ([19]; at 0.00488 µM, OCI-P5x cells, without rucaparib) 87.2% | viability ([19]; at 0.0195 µM, OCI-C5x cells, with rucaparib 10 µM, 100% = cells with rucaparib alone) 73.9% | viability ([19]; at 0.0195 µM, OCI-C5x cells, without rucaparib) 71.3% | viability ([19]; at 0.0195 µM, OCI-P5x cells, with rucaparib 20 µM, 100% = cells with rucaparib alone) 44.2% | viability ([19]; at 0.0195 µM, OCI-P5x cells, without rucaparib) 53.6% | viability ([19]; at 0.0781 µM, OCI-C5x cells, with rucaparib 10 µM, 100% = cells with rucaparib alone) 50.9% | viability ([19]; at 0.0781 µM, OCI-C5x cells, without rucaparib) 54.7% | viability ([19]; at 0.0781 µM, OCI-P5x cells, with rucaparib 20 µM, 100% = cells with rucaparib alone) 21.8% | viability ([19]; at 0.0781 µM, OCI-P5x cells, without rucaparib) 31% | viability ([19]; at 0.313 µM, OCI-C5x cells, with rucaparib 10 µM, 100% = cells with rucaparib alone) 32.6% | viability ([19]; at 0.313 µM, OCI-C5x cells, without rucaparib) 33.3% | viability ([19]; at 0.313 µM, OCI-P5x cells, with rucaparib 20 µM, 100% = cells with rucaparib alone) 8.26% | viability ([19]; at 0.313 µM, OCI-P5x cells, without rucaparib) 10.2% | viability ([19]; at 1.25 µM, OCI-C5x cells, with rucaparib 10 µM, 100% = cells with rucaparib alone) 20.2% | viability ([19]; at 1.25 µM, OCI-C5x cells, without rucaparib) 22.5% | viability ([19]; at 1.25 µM, OCI-P5x cells, with rucaparib 20 µM, 100% = cells with rucaparib alone) 5.66% | viability ([19]; at 1.25 µM, OCI-P5x cells, without rucaparib) 4.09% | viability ([19]; at 5 µM, OCI-C5x cells, with rucaparib 10 µM, 100% = cells with rucaparib alone) 7.97% | viability ([19]; at 5 µM, OCI-C5x cells, without rucaparib) 7.19% | viability ([19]; at 5 µM, OCI-P5x cells, with rucaparib 20 µM, 100% = cells with rucaparib alone) 5.66% | viability ([19]; at 5 µM, OCI-P5x cells, without rucaparib) 4.42%
-0.983: z-score [12, 23]
0.75: normalised cell number [10, 20]
0.53: normalised cell number [10, 21]
